Results reported in PubChem BioAssay AID1259415 (National Center for Advancing Translational Sciences (NCATS), 2018).
Where “and” joins values, the source holds several entries; their conditions need not be identical. Equal entries are not always repeated. Hit rate of the full screen: of about 410,000 compounds, about 18,000 (4.4%) were called active. Inconclusive results (about 7%) are left out. Rule as the data show it: active = activity change below about -60%; inconclusive = no clear call, values can overlap the other calls; inactive = above about -39%. For the sample, actives were picked, then their nearest neighbours and some compounds at random. Some structures have more than one record in an assay (separate samples or runs), and their calls can disagree.
% is scaled to controls: 0 for no effect and ±100 for the full control effect.

Test: qHTS Assay for inhibitors of the human cytomegalovirus (HCMV)
Conditions: HFF cells, HCMV-luciferase reporter, 72 h; at 57.5 µM; stronger effect = lower value
How it was run: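 After 16 h attachment at 37C, HFF cells received test compound and HCMV-luciferase (1 PFU/cell); reporter luminescence read 72 h later, data normalized against buffer-only and known inhibitor Salinomycin.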
For O=C(Nc1ccc2nc(SCC(=O)N3CCCc4ccccc43)sc2c1)c1ccc(Cl)cc1, the activity change, negative = inhibition was 95.5% (inactive).
For COc1cccc(NC(=O)COc2cccnc2[N+](=O)[O-])c1, the activity change, negative = inhibition was 9.93% (inactive).
With CCn1c(-c2cc(OC)ccc2OC)csc1=Nc1c(C)n(C)n(-c2ccccc2)c1=O the activity change, negative = inhibition was -25.8% (inactive).
In the case of Cn1ccc2cc(S(=O)(=O)N3CCCC(C(=O)NCc4ccccc4F)C3)ccc21 (configuration not stated), the activity change, negative = inhibition is reported as -1.65% (inactive).
In the case of Cc1ccc(CS(=O)(=O)c2ncc(Cl)c(C(=O)Nc3nnc(C)s3)n2)cc1, the activity change, negative = inhibition is reported as -111% (active).
In the case of CCOc1ccc(CCN2C(=O)C(=O)N([C@@H](Cc3ccc(O)cc3)CN3CCC[C@H]3CN3C(=O)C(=O)NC[C@@H]3CC(C)C)C[C@@H]2Cc2ccccc2)cc1, the activity change, negative = inhibition is reported as -26.1% (inactive).
With CCCN1C(=O)COCc2cc(-c3cccc(CO)c3)ccc21 the activity change, negative = inhibition was 6.92% (inactive).
With Clc1ccc2nc(-c3ccccc3)nc(C(Cl)Cl)c2c1 the activity change, negative = inhibition was -78.3% (active).
For O=C1CCC(=O)N1CCC(=O)N(C(=O)NC1CCCCC1)C1CCCCC1, the activity change, negative = inhibition was 14.3% (inactive).
With FC(F)(F)c1nc(-c2ccccc2)ncc1-c1nnnn1-c1ccccc1 the activity change, negative = inhibition was -66.2% (active).
With CCN(C(=O)COC(=O)c1cc(S(=O)(=O)N2CCc3ccccc32)ccc1OC)C1CCS(=O)(=O)C1 (configuration not stated) the activity change, negative = inhibition was -18% (inactive).
With CC1CCCN(c2nc3c(S(=O)(=O)c4ccc(C(C)C)cc4)nnn3c3ccsc23)C1 (configuration not stated) the activity change, negative = inhibition was 20% (inactive).
In the case of COc1ccc(Nc2ncc3c(n2)CCN(C(=O)OC(C)(C)C)C3)cc1, the activity change, negative = inhibition is reported as 12.2% (inactive).
In the case of C/C(Cc1ccccc1)=N\NC(=O)CNC(=O)c1ccccc1Cl, the activity change, negative = inhibition is reported as 22.5% (inactive).
In the case of O=C1OCCC1=COCCCCOC=C1CCOC1=O, the activity change, negative = inhibition is reported as 19% (inactive).
With O=C(COc1ccc(Br)cc1)OCC(=O)c1ccc[nH]1 the activity change, negative = inhibition was 42.3% (inactive).
For C#Cc1ccc(NC(=O)C2(C)CCN2C(=O)Cc2ccc(-c3ccccc3)cc2)cc1 (configuration not stated), the activity change, negative = inhibition was -83.5% (active).
With CCN(CC(=O)Nc1c(F)cccc1F)C(=O)c1ccc(S(=O)(=O)N2CCCCC2)cc1 the activity change, negative = inhibition was -16.4% (inactive).
In the case of O=c1cc(CSc2ncn[nH]2)[nH]c2ccc(F)cc12, the activity change, negative = inhibition is reported as 10.7% (inactive).
For CCN(CCCNC(=O)c1ccc(Sc2ccc(C)cc2)c(NC(C)=O)c1)c1cccc(C)c1, the activity change, negative = inhibition was -13.8% (inactive).
With CCS(=O)(=O)N1CCC(n2c(C)nc3cccnc32)CC1 the activity change, negative = inhibition was -0.684% (inactive).
In the case of Cc1cc(C)nc(S/C=C/C(=O)c2ccccc2)n1, the activity change, negative = inhibition is reported as -90.7% (active).
For Cc1ccc(S(=O)(=O)N2CCN(Cc3cccc(C)c3O)CC2)cc1, the activity change, negative = inhibition was -3.34% (inactive).
In the case of COc1ccc(CNC(=O)C(C)n2nc(C)c3c(C)n(-c4ccccc4)nc3c2=O)c(OC)c1 (configuration not stated), the activity change, negative = inhibition is reported as -15.4% (inactive) and -69.2% (active).
For N#Cc1cccc(NC(=O)N[C@H]2CC[C@@]34CCCN3C(=O)CCC[C@H]4C2Cc2ccccc2)c1 (some centres not stated), the activity change, negative = inhibition was 0.85% (inactive).
With Cc1cccc(NC(=S)N2CCC(O)CC2)c1C the activity change, negative = inhibition was -32.2% (inactive).
In the case of CCc1c(Nc2ccccc2C)nc(N)[nH]c1=O, the activity change, negative = inhibition is reported as 90.6% (inactive).
With O=C(CSc1ncnc2sccc12)NC1CCS(=O)(=O)C1 (configuration not stated) the activity change, negative = inhibition was -22.5% (inactive).
With COC(=O)c1c(NC(=O)CSc2nncs2)sc2c1CCCCC2 the activity change, negative = inhibition was -61.6% (active).
For COC(=O)/C(=C1\Oc2ccc(C(C)(C)C)cc2S1)C(F)(F)F, the activity change, negative = inhibition was -66.8% (active).
With Cc1ccc(CNC(=O)CSC2=Nc3ccccc3C3=NC(C)C(=O)N23)cc1 (configuration not stated) the activity change, negative = inhibition was -13.2% (inactive).
In the case of COc1ccc(NS(=O)(=O)c2cc3c4c(c2)CC(=O)N4CCC3)cc1Cl, the activity change, negative = inhibition is reported as -18.7% (inactive).
In the case of CCOc1cccc(SCc2noc(C(=O)NC(C)C)c2C(=O)O)c1, the activity change, negative = inhibition is reported as -61.6% (active).
With Cc1ccc(O)c(-c2cc(C(=O)NCc3ccccc3)[nH]n2)c1 the activity change, negative = inhibition was 1.75% (inactive).
In the case of Cn1c(=O)c2c(nc(Oc3ccc(C#N)cc3)n2Cc2ccc(Cl)cc2Cl)n(C)c1=O, the activity change, negative = inhibition is reported as -9.46% (inactive).
In the case of CCOc1cc(C(=O)OCC(=O)Nc2cccc(C)c2)ccc1OCC(=O)N1CCOCC1, the activity change, negative = inhibition is reported as -3.23% (inactive).
In the case of CC(C)N(C(=O)Cn1c(SCC(=O)N2CCN(c3ccccc3)CC2)nc2ccccc21)C(C)C, the activity change, negative = inhibition is reported as -20.6% (inactive).
For COc1ccc(Cc2nc3ccc(C(=O)NCc4ccccc4C)cc3o2)cc1, the activity change, negative = inhibition was -89.9% (active).
With CCc1ccc(S(=O)(=O)Nc2cc3c(C(=O)OCc4ccccc4)c(C)oc3c3ccccc23)cc1 the activity change, negative = inhibition was 8.24% (inactive).
With C=CCn1c(SCC(N)=O)nnc1-c1cc2c(s1)CCC(CC)C2 (configuration not stated) the activity change, negative = inhibition was -11.3% (inactive).
For Cn1c(Cc2cccc3ccccc23)nnc1SCC(=O)N1CCN(c2cccc(Cl)c2)CC1, the activity change, negative = inhibition was -71.4% (active).
In the case of CCOC(=O)C1Sc2[nH]c(=O)sc2C(c2ccc(Cl)cc2)C1C(=O)OCC (configuration not stated), the activity change, negative = inhibition is reported as -32.8% (inactive).
In the case of COc1ccc(OCc2ccc(-c3nc(C#N)c(N4CCN(c5ccccc5)CC4)o3)o2)cc1, the activity change, negative = inhibition is reported as 2.46% (inactive).
For Cc1ccccc1NC(=O)CN1C(=O)C(C)(C)c2ccccc21, the activity change, negative = inhibition was -4.1% (inactive).
For C=CCSc1nnc(Cn2c(=O)sc3ccccc32)n1C, the activity change, negative = inhibition was -2.22% (inactive).
For CCCC(=O)Nc1cc2nn(-c3ccccc3)nc2cc1C, the activity change, negative = inhibition was 123% (inactive).
With CCOc1ccccc1NC(=O)Cn1c(=O)n(Cc2ccccc2)c(=O)c2c(C)c(C(=O)N(C)C)sc21 the activity change, negative = inhibition was -19.6% (inactive).
For Cc1ccc(S(=O)(=O)Oc2ccc(/C=N/NC(=O)c3c(Cl)cnn3C)cc2)cc1, the activity change, negative = inhibition was 22% (inactive).
In the case of COc1ccnc(Oc2ccccc2)c1-c1ncn[nH]1, the activity change, negative = inhibition is reported as -36.6% (inactive).
In the case of Cc1ccc(NC(=O)Nc2sc3nc4n(c(=O)c3c2C)CCC(C)CC4)c(Cl)c1 (configuration not stated), the activity change, negative = inhibition is reported as -0.215% (inactive).
In the case of CN(C(=O)COC(=O)Cn1cnc2c1c(=O)n(C)c(=O)n2C)C1(C#N)CCCCC1, the activity change, negative = inhibition is reported as 40.8% (inactive).
For CN(c1ccccc1)c1ccc([N+](=O)[O-])c2nonc12, the activity change, negative = inhibition was -75% (active).
With O=C(NNC1=NCCC1)c1cccc(S(=O)(=O)N2CCCCC2)c1 the activity change, negative = inhibition was -11.4% (inactive).
For CC1=C(C(=O)Nc2ccccc2Cl)C(c2cccs2)n2ncnc2N1 (configuration not stated), the activity change, negative = inhibition was -15.8% (inactive).
For Cc1ccc2sc(N(Cc3cccnc3)C(=O)C3COc4ccccc4O3)nc2c1C (configuration not stated), the activity change, negative = inhibition was 0% (inactive).
For CCN(CC)S(=O)(=O)c1ccc(C)c(NC(=O)COc2ccc(Br)cc2Cl)c1, the activity change, negative = inhibition was 24.1% (inactive).
For Cc1cn(C)c(CC(=O)NCc2ccc(Cl)cc2)c1C(=O)O, the activity change, negative = inhibition was -3.74% (inactive).
